Assay results as given in PubChem BioAssay AID1159580 (chemical genetic matrix, 2015).
Several values for one entry are separate records, joined by “and”; a condition that tells them apart may be missing. Equal values may be shown once. Hit rate of the full screen: of about 5,500 compounds, about 2,000 (36%) were called active. Not shown: some 18% with an inconclusive outcome. No stated cut-off is given here; in the data, active means normalized growth mostly below about 0.91 (no sharp cut-off); inconclusive means no clear call, values can overlap the other calls; inactive means mostly above about 0.92. The list shows a part of the results.

Test: chemical genetic growth profiling, strain panel (AID 1159580);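 further: tested at 20 µM; growth read once vehicle control cultures reached saturation at 30 °C; 1 = growth at the plate median or of vehicle wells; lower values mean less growth of the strain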
Conditions: S. cerevisiae deletion strains, growth OD

Measured: normalized growth

CC12CCCC(O)(C1)C1CC(C)(C)C1CC2 (configuration not stated)
active: locus YDR137W, strain rgp1, hits give low values 0.8 | locus YDR159W, strain sac3, hits give low values 0.841 | locus YDR392W, strain spt3, hits give low values 0.37 | locus YER155C, strain BEM2 (second series), hits give low values 0.795
inactive: locus YAL013W, strain DEP1, hits give low values 1.02 | locus YAL021C, strain ccr4, hits give low values 1 | locus YAL026C, strain drs2, hits give low values 1 | locus YAL030W, strain snc1, hits give low values 0.985 | locus YBL061C, strain skt5, hits give low values 0.993 | locus YBR009C, strain hhf1, hits give low values 0.947 | locus YBR021W, strain FUR4, hits give low values 1 | locus YBR023C, strain chs3, hits give low values 0.951 | locus YBR171W, strain sec66, hits give low values 0.987 | locus YBR229C, strain ROT2, hits give low values 1 | locus YBR231C, strain swc5, hits give low values 0.977 | locus YBR279W, strain paf1, hits give low values 0.959 | locus YCL011C, strain gbp2, hits give low values 0.965 | locus YCL016C, strain dcc1, hits give low values 0.971 | locus YCL029C, strain bik1, hits give low values 1 | locus YCL061C, strain MRC1, hits give low values 0.962 | locus YCL069W, strain vba3, hits give low values 0.998 | locus YCR088W, strain abp1, hits give low values 0.993 | locus YDL005C, strain med2, hits give low values 1 | locus YDL035C, strain GPR1, hits give low values 1 | locus YDL040C, strain nat1, hits give low values 0.997 | locus YDL074C, strain BRE1, hits give low values 1.03 | locus YDL101C, strain DUN1, hits give low values 1.03 | locus YDL134C, strain PPH21, hits give low values 1.03 | locus YDL185W, strain tfp1, hits give low values 1.02 | locus YDL192W, strain arf1, hits give low values 0.984 | locus YDR001C, strain nth1, hits give low values 1 | locus YDR069C, strain doa4, hits give low values 0.951 | locus YDR101C, strain arx1, hits give low values 0.985 | locus YDR162C, strain NBP2, hits give low values 0.997 | locus YDR195W, strain ref2 0.949 | locus YDR297W, strain sur2, hits give low values 0.927 | locus YDR318W, strain mcm21, hits give low values 1.02 | locus YDR334W, strain swr1, hits give low values 1.04 | locus YDR335W, strain msn5, hits give low values 1 | locus YDR388W, hits give low values 1.01 | locus YDR502C, strain sam2, hits give low values 1.05 | locus YEL003W, strain gim4, hits give low values 0.942 | locus YEL037C, strain rad23, hits give low values 1 | locus YEL061C, strain CIN8 (second series), hits give low values 1 | locus YEL061C, strain CIN8, hits give low values 1 | locus YER015W, strain faa2, hits give low values 1.01 | locus YER016W, strain bim1, hits give low values 0.995 | locus YER110C, hits give low values 1.02 | locus YER111C, strain swi4, hits give low values 1 | locus YER155C, strain BEM2, hits give low values 0.994 | locus YER167W, strain BCK2, hits give low values 0.992 | locus YFR010W, strain ubp6, hits give low values 0.979 | locus YGL078C, strain dbp3, hits give low values 1.05 | locus YGL086W, strain mad1, hits give low values 1.02 | locus YGL167C, strain pmr1, hits give low values 0.999 | locus YGL173C, strain kem1, hits give low values 0.977 | locus YGL227W, strain vid30, hits give low values 0.998 | locus YGL240W, strain doc1, hits give low values 0.915 | locus YGL248W, strain PDE1, hits give low values 1.03 | locus YGL253W, strain hxk2, hits give low values 0.991 | locus YGR135W, strain pre9, hits give low values 1.08 | locus YGR252W, strain gcn5, hits give low values 1.09 | locus YHR013C, strain ard1, hits give low values 1.01 | locus YHR027C, strain rpn1, hits give low values 1 | locus YHR030C, strain SLT2, hits give low values 0.945 | locus YHR079C, strain IRE1 (second series), hits give low values 1.01 | locus YHR079C, strain IRE1, hits give low values 0.971 | locus YHR094C, strain hxt1, hits give low values 1.01 | locus YHR129C, strain ARP1, hits give low values 1.01 | locus YHR142W, strain chs7, hits give low values 0.923 | locus YHR200W, strain rpn10, hits give low values 1.04 | locus YIL066C, strain RNR3, hits give low values 1.01 | locus YIL073C, strain SPO22, hits give low values 1.03 | locus YIL125W, strain kgd1, hits give low values 1.01 | locus YIR030C, strain dcg1, hits give low values 1.01 | locus YJL092W, strain hpr5, hits give low values 0.992 | locus YJL095W, strain BCK1 (second series), hits give low values 0.934 | locus YJL095W, strain BCK1, hits give low values 1.03 and 0.976 | locus YJL115W, strain asf1, hits give low values 1.01 | locus YJL129C, strain trk1, hits give low values 0.956 | locus YJL134W, strain LCB3, hits give low values 0.995 | locus YJL154C, strain vps35, hits give low values 1.01 | locus YJL164C, strain tpk1, hits give low values 0.946 | locus YJL166W, strain qcr8, hits give low values 0.945 | locus YJL168C, strain set2, hits give low values 1.03 | locus YJL187C, strain SWE1 (second series), hits give low values 1.04 | locus YJL187C, strain SWE1, hits give low values 0.937
